# Measurements published in PubChem BioAssay (NCATS).
# Inconclusive results are not listed. Activity calls are given as the source filed them. Unless noted, calls come from the whole dose curve; as a rule, active = well fitted curve in the direction sought with a large enough effect; inconclusive = small, poorly fitted or top-dose-only effect, or another doubt; inactive = no such curve, though single readings can be large; an effect the other way counts as inactive or inconclusive.
# Key:
# [1] = Primary qHTS for inhibitors of nuclear receptor binding SET domain protein 2 (NSD2) in an isogenic RCH-ACV NSD2 p.E1099K mutant (9B) (AID 1645876); note: nearly all actives have a fitted effect of over 70% in size; note: potency is the fitted concentration of half-maximal effect
# [2] = Primary qHTS for inhibitors of nuclear receptor binding SET domain protein 2 (NSD2) in an RCH-ACV wild type WT cells (2C) (AID 1645877); note: nearly all actives have a fitted effect of over 70% in size; note: potency is the fitted concentration of half-maximal effect
# [3] = biological target: Glutathione peroxidase 1 (Homo sapiens) (UniProt P07203); assay: Primary qHTS Assay for Inhibitors of Recombinant Selenoprotein Glutathione Peroxidase 1 (GPX1) (AID 1845191); note: nearly all actives have a fitted effect of over 65% in size
# Glutathione peroxidase 1 (Homo sapiens), sequence (P07203 whole entry, looked up): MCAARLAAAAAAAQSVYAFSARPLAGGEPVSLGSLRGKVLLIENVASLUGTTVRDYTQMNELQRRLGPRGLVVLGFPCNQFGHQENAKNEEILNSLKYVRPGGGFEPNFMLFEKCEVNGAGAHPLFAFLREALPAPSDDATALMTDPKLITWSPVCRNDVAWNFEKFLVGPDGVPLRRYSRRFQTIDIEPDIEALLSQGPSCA
# How it was run: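 GPX1 10 nM, GR 100 nM, GSH 1 mM, NADPH 0.5 mM, CHP 0.5 mM (final). 30-min cpd preincubation, RT. Ex340/Em450 read t=0, t=15 min.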
# [4] = biological target: Phospholipid hydroperoxide glutathione peroxidase GPX4 (Homo sapiens) (UniProt P36969); assay: Primary qHTS Assay for Inhibitors of Recombinant Selenoprotein Glutathione Peroxidase 4 (GPX4) (AID 1845192); note: nearly all actives have a fitted effect of over 65% in size; note: potency is the fitted concentration of half-maximal effect
# Phospholipid hydroperoxide glutathione peroxidase GPX4 (Homo sapiens), sequence (P36969 whole entry, looked up): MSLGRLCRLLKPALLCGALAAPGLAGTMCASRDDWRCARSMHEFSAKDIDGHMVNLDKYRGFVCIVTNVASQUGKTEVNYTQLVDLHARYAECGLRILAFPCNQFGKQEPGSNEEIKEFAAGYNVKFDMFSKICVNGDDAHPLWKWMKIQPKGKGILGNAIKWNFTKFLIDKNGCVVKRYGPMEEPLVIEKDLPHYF
# How it was run: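 qHTS, GR-coupled: GPX4 200 nM + cpd 30 min RT → GSH 1 mM, NADPH 0.5 mM, GR 100 nM → CHP 0.5 mM start; fluor 340/450 at t0 and t15 min; no-enzyme wells as control.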
# [5] = qHTS drug screen for cell cycle checkpoint inhibitors in PARPi-resistant BRCA-mutant ovarian cancer cell lines. (AID 1963452; calls by dose curve; note: potency is the fitted concentration of half-maximal effect); details: PEO1/OlaR viability, CellTiter-Glo luminescence, 96 h; for Z-AUC: stronger effect = lower value
# How it was run: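 PEO1, PEO4 and PEO1/OlaR ovarian cancer cells, 600 per well, exposed 96 h at 37C to a dilution series. Viability read by CellTiter-Glo luminescence, normalized to DMSO and empty wells; activity summarized as Z-AUC.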
# [6] = NCATS anti-infectives library activity on HEK293 viability as a counter-qHTS vs the C. elegans viability qHTS (AID 1745854)
# How it was run: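 CellTiter-Glo luminescence, read on a CCD imager, scored viability of HEK293 cells after 24 hr compound exposure at 37C. Library tested in several concentrations, 1:5 steps, up to 41.7 uM; digitonin served as control.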
# [7] = measured here: PEO1 parental Z-AUC
Compound,Potency [1],Potency [2],Potency [3],Potency [4],Z-AUC [5],"Z-AUC [5, 7]",Z-AUC ([5]; measured here: PEO4 Z-AUC),outcome [6],Potency [5]
N#Cc1cccnc1N1CCN(C(=O)c2cccc(Cc3n[nH]c(=O)c4ccccc34)c2)CC1,0.0332 µM (active),0.0209 µM (active),inactive,inactive,-1.35 (inactive),-2.79,-1.63,,
C[C@@H](OC[C@@]1(c2ccccc2)CC[C@]2(CCC(=O)N2)CN1)c1cc(C(F)(F)F)cc(C(F)(F)F)c1,9.34 µM (active),9.34 µM (active),inactive,inactive,-0.524 (inactive),-0.495,-0.395,,
NC(=O)c1ccc2nc(-c3ccc(C4(N)CCC4)cc3)c(-c3ccccc3)n2n1,0.296 µM (active),0.332 µM (active),inactive,inactive,,,,,
C=CC(C)(/C=C/c1ccc(O)cc1)CCC=C(C)C (stereo not given),20.6 µM (active),18.4 µM (active),inactive,,,,,,
CC[C@H](NC(=O)[C@H](C)NC)C(=O)N1C[C@@H](O)C[C@H]1Cc1c(-c2[nH]c3cc(F)ccc3c2C[C@@H]2C[C@H](O)CN2C(=O)[C@H](CC)NC(=O)[C@H](C)NC)[nH]c2cc(F)ccc12,5.25 µM (active),18.6 µM (active),,,1.52 (inactive),1.38,0.68,inactive,
C=CC(=O)N[C@H]1CN(c2nc(Nc3cn(C)nc3OC)c3ncn(C)c3n2)C[C@@H]1F,14.8 µM (active),20.9 µM (active),inactive,inactive,0.581 (inactive),0.0382,0.231,,
CC[C@@H]1[C@H](F)C(=O)N[C@@H]1COc1nccc2cc(C(N)=O)c(OC)cc12,14.8 µM (active),10.5 µM (active),inactive,18 µM (active),,,,,
C=C1[C@H](OC(=O)/C=C(\C)CC)C[C@@H](C(C)C)[C@@H]2[C@H]([C@@H](C)OC(C)=O)C(=O)C[C@@H]12,inactive,inactive,inactive,inactive,,,,,
CCN1/C(=C/C(C)=O)Sc2ccc(OC(C)=O)cc21,16.4 µM (active),20.6 µM (active),inactive,,,,,,
Nc1cc(C(F)(F)F)c(-c2nc(N3CCOCC3)nc(N3CCOCC3)n2)cn1,0.742 µM (active),0.525 µM (active),inactive,inactive,-0.884 (inactive),-0.21,-0.177,,
NC(=O)C1=C(O)[C@@]2(O)C(=O)C3=C(O)c4c(O)cccc4C[C@H]3C[C@H]2CC1=O,4.17 µM (active),3.32 µM (active),inactive,,,,,,
COc1cc(OC)cc(N2CCN(C(=O)Nc3nc4cc(F)ccc4nc3OC)CC2)c1,20.9 µM (active),26.3 µM (active),inactive,inactive,-0.785 (inactive),-0.317,0.136,,
Cc1ccc(Sc2ccccc2N2CCNCC2)c(C)c1,10.5 µM (active),7.42 µM (active),inactive,inactive,0.87 (inactive),0.0255,-0.0248,,
Cc1cc(Nc2ncnc3ccc(NC4=NC(C)(C)CO4)cc23)ccc1Oc1ccn2ncnc2c1,18.6 µM (active),16.6 µM (active),inactive,inactive,-0.395 (inactive),-0.0434,-0.29,,
Oc1cccc(Nc2ncnc3sc4c(c23)CCCC4)c1,9.2 µM (active),8.2 µM (active),inactive,,,,,,
CC(=O)NCCNc1cc(Cl)nn2c(-c3cccc(S(=O)(=O)N(C)C)c3)c(C)nc12,7.31 µM (active),4.61 µM (active),inactive,,,,,,

Compound,Potency [1],Potency [2],Potency [3],Potency [4],Z-AUC [5],"Z-AUC [5, 7]",Z-AUC ([5]; measured here: PEO4 Z-AUC),outcome [6],Potency [5]
CCC(=O)NC[C@H](Cc1ccc(OCCc2nc(-c3ccccc3)oc2C)cc1)N/C(C)=C\C(=O)c1ccc(C(F)(F)F)cc1,inactive,inactive,inactive,inactive,0.763 (inactive),0.398,0.423,,
COc1ccccc1C(=O)Nc1cc2c(cc1N1CCNC[C@H]1C)n(C)c(=O)n2C,20.9 µM (active),18.6 µM (active),inactive,inactive,-0.6 (inactive),-0.159,0.121,,
CN[C@H]1CN(c2ccc3c(=O)c(C(=O)O)cn(-c4nccs4)c3n2)C[C@@H]1OC,0.135 µM (active),0.0762 µM (active),inactive,inactive,,,,,
CC1=C2C[C@H]3[C@@H](CC[C@@H]4C[C@H](NS(C)(=O)=O)CC[C@@]43C)[C@@H]2CC[C@@]2(C1)O[C@@H]1C[C@H](C)CN[C@H]1[C@H]2C,13.2 µM (active),13.2 µM (active),inactive,inactive,0.848 (inactive),0.333,-0.208,,
COc1ccc2c(c1)[C@]1(C[C@H]1c1ccc3c(/C=C/c4ccc(CN5C[C@@H](C)O[C@@H](C)C5)cc4)n[nH]c3c1)C(=O)N2,1.32 µM (active),0.0295 µM (active),inactive,inactive,0.356 (inactive),-0.0342,-0.785,,
CC(/C=C/[C@@H]1C[C@]1(C)c1ccc2c(c1)C(C)(C)CCC2(C)C)=C\C(=O)O,inactive,inactive,inactive,,-0.0414 (inactive),0.571,0.122,,
CCNC(=O)Nc1ccc(-c2nc3c(c(N4CCOC[C@@H]4C)n2)CCN(C2COC2)C3)cc1,0.833 µM (active),0.742 µM (active),inactive,inactive,0.987 (inactive),1.46,1.27,,
Cc1noc(-c2ccc(-c3ccc(C4(C(=O)O)CC4)cc3)cc2)c1NC(=O)O[C@H](C)c1ccccc1,16.6 µM (active),16.6 µM (active),,9.04 µM (active),1.39 (inactive),1.53,1.53,,
O=C(Nc1ncc(SCCN2CCCC2)s1)[C@]1(c2ccc(S(=O)(=O)C3CC3)cc2)C[C@H]1C1CCCCC1,10.5 µM (active),8.33 µM (active),inactive,inactive,0.2 (inactive),-0.0651,0.2,,
COc1ccc(Oc2cc(NCCC(F)(F)F)c3ncc(-c4ccc(C(=O)NC5CC5)c(C)c4)n3n2)c(F)c1F,0.0235 µM (active),0.0148 µM (active),inactive,inactive,1.26 (inactive),0.0575,-0.837,,
CCOC(=O)C1=CCCCC1S(=O)(=O)Nc1ccc(F)cc1Cl (stereo not given),20.9 µM (active),18.6 µM (active),inactive,,1.33 (inactive),1.11,1.15,,
[2H]C([2H])([2H])C(O)([C@@H](C)/C=C/[C@@H](C)[C@H]1CC[C@H]2/C(=C/C=C3C[C@@H](O)C[C@H](O)C3)CCC[C@]12C)C([2H])([2H])[2H],inactive,inactive,inactive,inactive,1.18 (inactive),0.263,0.327,,
Cc1ccc(-c2nn(C(C)(C)CNC(=O)c3ccncc3)c3ncnc(N)c23)cc1,8.33 µM (active),7.42 µM (active),inactive,inactive,-0.525 (inactive),-1.23,-1.14,,
COc1ccc(S(=O)(=O)N(C(C)=O)c2ccccc2/C=C/c2cc[n+]([O-])cc2)cc1,1.05 µM (active),1.05 µM (active),inactive,,,-1.34,-1.39,,1.1 µM (active)
COc1cc(Nc2cnc(C#N)c(O[C@H](C)CN(C)C)n2)ncc1-c1cnn(C)c1,0.148 µM (active),0.833 µM (active),inactive,inactive,-0.958 (inactive),-0.63,-0.472,,
